In PubChem BioAssay (NCATS):
“And” between values parts separate entries of the source, which are not always exact repeats. Equal entries are not always repeated. Inconclusive results are not listed. Where a call stands in place of a potency, no number is given. The source made the active and inactive calls. The call rests on the fitted dose curve.

Legend:
[1] = Cytotoxicity counterscreen for inhibitors of SARS-CoV-2 cell entry (AID 1645845); details: cell viability (SARS-CoV-2 entry assay cells); series mostly up to 57.1 µM; further: nearly all actives have a fitted effect of over 50% in size
In short: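 After a 15 min room-temperature ATPLite 1step step, luminescence reflected ATP remaining in HEK293-ACE2 cells exposed to compound for 1 h plus 48 h at 37 C, with percent activity set by cell and no-cell controls.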

[2] = Primary qHTS to identify inhibitors of SARS-CoV-2 cell entry (AID 1645846); details: SARS-CoV-2 pseudovirus cell entry assay, luminescence; activity change, negative = inhibition: at 57.1 µM (top of the series) unless noted; series mostly up to 57.1 µM; further: nearly all actives have a fitted effect of over 45% in size; further: potency means the concentration at half of the fitted maximal effect
In short: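 Entry measured by luciferase signal 48 h after adding SARS-CoV-2-S pseudotyped MLV particles to HEK293-ACE2 cells preincubated 1 h with compounds. Normalisation: bald particles and spike particles.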

| SMILES | Potency [1] | Potency [2] | activity change, negative = inhibition [2] |
| --- | --- | --- | --- |
| CCn1cc(C(=O)O)c(=O)c2ccc(C)nc21 | inactive | inactive |  |
| CCCNC(=O)NS(=O)(=O)c1ccc(Cl)cc1 | inactive | inactive |  |
| COC(=O)[C@H]1[C@H]2C[C@@H]3c4[nH]c5cc(OC)ccc5c4CCN3C[C@H]2C[C@@H](OC(=O)c2cc(OC)c(OC)c(OC)c2)[C@@H]1OC | inactive |  | -18.9% |
| COc1nc(N)nc2c1ncn2[C@@H]1O[C@H](CO)[C@@H](O)[C@@H]1O | inactive | inactive |  |
| CC1=C(C(=O)O)N2C(=O)[C@@H](NC(=O)[C@H](N)c3ccccc3)[C@H]2SC1 | inactive |  | -1.93% |
| O=C(OC1C[C@H]2CC[C@@H](C1)[N+]21CCCC1)C(O)(c1ccccc1)c1ccccc1 (stereo not given in full) | inactive |  | -4.34% |
| CC(C)(O)c1ccccc1CC[C@@H](SCC1(CC(=O)O)CC1)c1cccc(/C=C/c2ccc3ccc(Cl)cc3n2)c1 | inactive | inactive |  |
| C[n+]1ccccc1/C=N/O | inactive | inactive |  |
| CC1(CN2CCC(n3c(=O)[nH]c4ccccc43)CC2)OCc2ccccc2-n2cccc21 (stereo not given) | inactive |  | -26.7% |
| Nc1nc(N)c2nc(-c3ccccc3)c(N)nc2n1 | inactive | inactive |  |
| O=C1c2cccc3c2[C@H](CCC3)CN1[C@@H]1CN2CCC1CC2 | inactive | inactive |  |
| CCCC(=O)Nc1ccc(OCC(O)CNC(C)C)c(C(C)=O)c1 (stereo not given) | inactive |  | 4.12% |
| CO/N=C1\CN(c2nc3c(cc2F)c(=O)c(C(=O)O)cn3C2CC2)CC1CN (stereo not given) | inactive |  | -12.6% |
| CC1(C)O[C@@H]2[C@@H](CO[C@@]3(COS(N)(=O)=O)OC(C)(C)O[C@@H]23)O1 | inactive |  | -8% |
| Cc1ccc(-c2cc(C(F)(F)F)nn2-c2ccc(S(N)(=O)=O)cc2)cc1 | inactive |  | -19.2% |
| Cc1cn[nH]c1 | inactive |  | 4.3% |
| CC1(C)NC(=O)N(c2ccc([N+](=O)[O-])c(C(F)(F)F)c2)C1=O | inactive |  | -23.9% |
| Cc1ccc(-n2nc(C(C)(C)C)cc2NC(=O)Nc2ccc(OCCN3CCOCC3)c3ccccc23)cc1 | inactive |  | -13.7% |
| CCOc1ccc2ccccc2c1C(=O)N[C@@H]1C(=O)N2[C@@H]1SC(C)(C)[C@@H]2C(=O)O | inactive | inactive |  |
| NS(=O)(=O)Cc1noc2ccccc12 | inactive | inactive |  |

| SMILES | Potency [1] | Potency [2] | activity change, negative = inhibition [2] |
| --- | --- | --- | --- |
| CCC[C@H](N[C@@H](C)C(=O)N1[C@H](C(=O)O)C[C@@H]2CCCC[C@@H]21)C(=O)OCC | inactive | inactive |  |
| CC(c1cc2ccccc2s1)N(O)C(N)=O (stereo not given) | inactive |  | 4.54% and -93% |
| NC(=Nc1ccccc1)Nc1ccccc1 | inactive |  | 1.43% |
| COc1ccccc1OCCNCC(O)COc1cccc2[nH]c3ccccc3c12 (stereo not given) | inactive | 22.4 µM (active) |  |
| Oc1ccc(C2CNCCc3c2cc(O)c(O)c3Cl)cc1 (stereo not given) | inactive | inactive |  |
| Cc1ccc2c(n1)Oc1ccc(C(C)C(=O)OCC(=O)N(C)C)cc1C2 (stereo not given) | inactive | inactive |  |
| CC(N)C12CC3CC(CC(C3)C1)C2 (stereo not given) | inactive |  | -7.42% |
| CC[C@@]1(c2ccccc2)NC(=O)N(C)C1=O | inactive |  | -24.8% |
| Clc1ccc(C(c2ccccc2Cl)C(Cl)Cl)cc1 (stereo not given) | inactive |  | -40.6% |
| CCOc1ccccc1OCCN[C@H](C)Cc1ccc(OC)c(S(N)(=O)=O)c1 | inactive |  | -21.5% |
| CC(=O)O[C@]1(C(C)=O)CC[C@H]2[C@@H]3C=C(C)C4=CC(=O)CC[C@]4(C)[C@H]3CC[C@@]21C | inactive | inactive | -12.1% |
| CCCNCC(O)COc1ccccc1C(=O)CCc1ccccc1 (stereo not given) | inactive | 20 µM (active) and 35.5 µM (active) |  |
| C=C(c1ccc(C(=O)O)cc1)c1cc2c(cc1C)C(C)(C)CCC2(C)C | inactive | inactive | -6.82% |
| CC(=O)Oc1cc2c(s1)CCN(C(C(=O)C1CC1)c1ccccc1F)C2 (stereo not given) | inactive | inactive | -16.4% |
| CN(CCOc1ccc(CC2SC(=O)NC2=O)cc1)c1ccccn1 (stereo not given) | inactive | inactive | -30.2% |
| CC(=O)Nc1nnc(S(N)(=O)=O)s1 | inactive |  | 1.7% |
| CC[C@H](C)C(=O)O[C@H]1C[C@@H](C)C=C2C=C[C@H](C)[C@H](CC[C@@H]3C[C@@H](O)CC(=O)O3)[C@H]21 | inactive | inactive |  |
| O=C(O)COCCN1CCN(C(c2ccccc2)c2ccc(Cl)cc2)CC1 (stereo not given) | inactive |  | -14.4% |
| CC(C)NCC(O)c1ccc(O)c(O)c1 (stereo not given) | inactive | inactive | -10.8% |
| Cc1ccnc2c1NC(=O)c1cccnc1N2C1CC1 | inactive |  | -19.4% |
